From PubChem BioAssay AID2284370 (EPA ToxCast) come the findings set out here.

Results filed as inconclusive are left out. Activity calls are given as the source filed them. The calls were made as follows: active = hit-call score of the fitted dose curve at least 0.9, where 1 is the maximum; inconclusive = response in the unintended direction; inactive = score below 0.9.

The target in this assay is human Androgen Receptor (AR), AR (gene 367) (UniProt P10275). Nature of the assay: ATG_hAR_EcoTox2: Attagene TRANS-FACTORIAL EcoTox-2 HepG2 Assay for human Androgen Receptor (AR). The method, then: ATG_EcoTox2 is a cell-based, multiplexed assay created by modifying the existing Attagene TRANS-FACTORIAL system to include a panel of nuclear receptors from some or all the following species: human (Homo sapiens), african clawed frog (Xenopus laevis), rainbow trout (Oncorhynchus mykiss), japanese medaka (Oryzias latipes), and zebrafish (Danio rerio). The ECOTOX2-FACTORIAL format uses HepG2, a human liver cell line, with measurements taken at 24 hours after chemical dosing in a 24-well plate. ATG_hAR_EcoTox2 is one of 29 assay components calculated in the ATG_EcoTox2 assay. It is designed to make measurements of mRNA induction, a form of inducible reporter, as detected with fluorescence intensity signals by Reverse transcription polymerase chain reaction (RT-PCR) and Capillary electrophoresis technology.The assay endpoint ATG_hAR_EcoTox2 was analyzed in the positive analysis fitting direction relative to DMSO as the negative control and baseline of activity. Using a type of inducible reporter, measures of mRNA for gain-of-signal activity can be used to understand the reporter gene at the transcription factor-level as they relate to the gene AR. Furthermore, this assay endpoint can be referred to as a primary readout, because this assay has produced multiple assay endpoints where this one serves a reporter gene function. To generalize the intended target to other relatable targets, this assay endpoint is annotated to the nuclear receptor intended target family, where the subfamily is steroidal.
Chain of human Androgen Receptor (AR), AR (gene 367) (P10275 whole entry, looked up): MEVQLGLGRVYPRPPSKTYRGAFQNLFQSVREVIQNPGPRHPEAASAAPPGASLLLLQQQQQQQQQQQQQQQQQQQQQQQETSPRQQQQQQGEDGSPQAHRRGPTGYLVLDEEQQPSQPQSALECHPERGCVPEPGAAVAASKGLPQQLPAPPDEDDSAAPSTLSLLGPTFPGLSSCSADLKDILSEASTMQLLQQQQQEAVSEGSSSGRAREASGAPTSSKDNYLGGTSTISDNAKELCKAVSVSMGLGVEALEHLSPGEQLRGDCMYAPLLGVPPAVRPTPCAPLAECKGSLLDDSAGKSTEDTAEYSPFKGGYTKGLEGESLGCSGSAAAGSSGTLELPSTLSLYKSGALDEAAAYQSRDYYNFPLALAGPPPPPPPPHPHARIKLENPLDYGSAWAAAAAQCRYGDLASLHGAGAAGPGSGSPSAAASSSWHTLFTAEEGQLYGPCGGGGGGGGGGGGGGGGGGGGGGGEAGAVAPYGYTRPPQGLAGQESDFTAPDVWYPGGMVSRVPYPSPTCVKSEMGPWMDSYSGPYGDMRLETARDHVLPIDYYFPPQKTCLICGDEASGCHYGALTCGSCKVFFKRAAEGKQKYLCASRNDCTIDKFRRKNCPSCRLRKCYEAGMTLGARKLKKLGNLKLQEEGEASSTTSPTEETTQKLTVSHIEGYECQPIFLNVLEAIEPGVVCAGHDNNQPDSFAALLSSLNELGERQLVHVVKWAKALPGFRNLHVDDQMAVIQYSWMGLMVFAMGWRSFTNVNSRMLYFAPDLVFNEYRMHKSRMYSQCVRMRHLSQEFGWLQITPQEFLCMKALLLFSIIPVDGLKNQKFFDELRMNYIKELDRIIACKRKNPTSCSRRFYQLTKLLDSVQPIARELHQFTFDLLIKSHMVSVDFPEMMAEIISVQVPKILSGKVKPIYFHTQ
Human liver HepG2 cells are transiently transfected with multiple reporter transcription units (MRTUs) in 6-well plates using FuGene 6 reagent (Roche; 3 ml FuGene/1 mg DNA). The MRTU constructs are regulated by a cis-regulating element (promoter). Each RTU expresses a GAL4-UAS that regulates the transcription of a nearby target reporter gene sequence. A major difference between the CIS and TRANS system is that in CIS activities of endogenous TFs are measured, whereas the TRANS assay evaluates changes in activities of exogenous, chimeric NR-Gal4 proteins. […] At the end of 24 hour incubation, total RNA was isolated using TriZol reagent (Invitrogen). The isolated RNA is then reverse-transcribed using oligo(dT) primer and Mo-MLV reverse transcriptase (Invitrogen) with DNAse I (Ambion) treatment for 30 min. The one-tenth of the produced cDNA was amplified by PCR using Taq DNA polymerase (Invitrogen) and two reporter sequence-specific primers. […] The fragments were purified using Qiaquick PCR columns (Qiagen), analyzed on an ABI 3130xL genetic analyzer (Applied Biosystems) with peak positions identified by using a set of X-rhodamine (ROX)-labeled MapMarker1000 molecular weight standards (BioVentures). […]
`CC(c1cc2ccccc2s1)N(O)C(N)=O` (centres undefined): the compound was called inactive.

With `CC(C)(Oc1ccc(C2CC2(Cl)Cl)cc1)C(=O)O` (centres undefined), the result was inactive.

As for `Cc1ccc(C)c(OCCCC(C)(C)C(=O)O)c1`, the compound was called inactive.

Turning to `CC(C)OC(=O)C(C)(C)Oc1ccc(C(=O)c2ccc(Cl)cc2)cc1`, the compound was classed as inactive.
